The whole screen tested about 330,000 compounds, of which about 1,900 (0.58%) were called active. Roughly 4% stayed inconclusive and do not appear here. A selection follows. Entries with a potency or affinity are not part of this list. A number with no mark means an inactive call. Cut-off read from the data, not from the text of the source: inconclusive = inhibition above about 70% without an active follow-up result; inactive = below that.
Test: M. tuberculosis growth inhibition, HTS (AID 449762);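 note: bacterial growth assessed after seven days of incubation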
Conditions: M. tuberculosis H37Rv growth inhibition, 7H9 media; at 25 µM; stronger effect = higher value

SMILES	inhibition [%]
Cc1[nH]n(S(=O)(=O)c2ccccc2)c(=O)c1N=Nc1cccc(Cl)c1	0.21
COc1cccc(CNC(=O)Cn2ccc([N+](=O)[O-])n2)c1	-0.85
CCC(=O)Nc1ccc2c(c1)nc(CCNC(=O)c1ccco1)n2C	2.89
CS(=O)(=O)c1ccc2nc(NC(=O)c3ccc(NS(=O)(=O)c4ccc(F)c(F)c4)cc3)sc2c1	-0.5
CS(=O)(=O)c1ccc2nc(NC(=O)c3cccc(NS(=O)(=O)c4ccc(F)c(F)c4)c3)sc2c1	60.6
CCN(CC)S(=O)(=O)c1ccc(N2CCOCC2)c(NS(=O)(=O)c2ccc(C(C)C)cc2)c1	-4.72
Cc1ccc([C@@H]2CC=C(C(=O)O)[C@H](c3ccc(F)cc3)N2S(=O)(=O)c2ccccc2C)cc1	0.59
O=C1CCCC(=O)N1c1ccc(F)cc1	-3.22
CCCCN1C(=O)c2ccc(C(=O)Nc3cccnc3)cc2C1=O	48.5
CC1=C(/C=C/C(C)=C/C=C/C(C)=C\C(=O)O)C(C)(C)CCC1	69.3
CC1=C(/C=C/C(C)=C/C=C/C(C)=C/C(=O)O)C(C)(C)CCC1	26.5
O=c1cc(C23CC4CC(CC(C4)C2)C3)[nH][nH]1	4.36
N#Cc1ccc(C23CC4CC(CC(C4)C2)C3)[nH]c1=O	12.1
Cc1cnc(CN(C)C(=O)CC2C(=O)NCCN2CCCc2ccccc2)[nH]1 (stereo not drawn)	-8.51
Cc1nn(C(C)C(=O)NCc2ccccc2F)c(=O)c2nn(-c3ccccc3)c(C)c12 (stereo not drawn)	0.01
CCN1C(=O)[C@H]2[C@@H](c3ccc(-c4ccc(Cl)c(Cl)c4)cc3)N[C@@](Cc3ccccc3)(C(=O)OC)[C@H]2C1=O	4.89
COc1ccccc1N1CCN(CC(=O)Nc2nccs2)CC1	6.27
Cc1ccccc1N1CCN(CC(=O)Nc2nccs2)CC1	6.57
O=C(CC(=O)NC1CCCCC1)N/N=C/c1ccccc1F	7.41
CCOC(=O)CNC(=O)c1cnc(Nc2ccccc2OC)c2ccccc12	2.72
O=C(O)Cc1c(-c2ccccc2Cl)c2cc(Br)ccc2[nH]c1=O	0.9
N#Cc1ccc(-c2csc(NNC(=O)c3ccccc3)n2)cc1	1.66
O=C(NNc1nc(-c2ccc(F)cc2)cs1)c1ccccc1	1.95
Cc1cc(C)c(C#N)c(SCCS(=O)(=O)c2ccc(C(C)(C)C)cc2)n1	1.43

SMILES	inhibition [%]
CCC(=O)CCC(=O)c1ccc2ccccc2c1	9.13
O=C1C=C(O)c2c(O)cccc2C1=O	-6.54
COc1cccc2c1C(=O)C=C(C)C2=O	-8.66
CC(=O)NC12CC3CC(C1)CC(C(=O)Nc1c(C)n(C)n(-c4ccccc4)c1=O)(C3)C2	-13
COc1ccc(NC(=O)CSc2nnnn2-c2ccc(F)cc2)cc1	-7.12
C[C@@]12C(=O)N(CCO)CC(=O)N1[C@H](/C=C/c1ccccc1)[C@@H]1C(=O)N(c3ccccc3)C(=O)[C@@H]12	-1.57
CC(=O)OCC1(C)CN(c2ccccc2)N(C(=O)c2ccc(F)cc2)C1=O (stereo not drawn)	37.7
CC1(C)CN(c2cccc(C#N)c2)C1=O	-3.52
COc1cccc(CN(C(=O)c2ccccc2Br)C2CCS(=O)(=O)C2)c1 (stereo not drawn)	-0.47
CC1(C)CC(=O)C2=C(C1)NC(Nc1nc3ccccc3o1)=NC21CCCCC1	-1.05
CC1(C)CC(=O)C2=C(C1)NC(Nc1nc3ccccc3o1)=NC21CCCC1	-11
O=C(CN1C(=O)c2ccccc2S1(=O)=O)NC1CC2CCC1C2 (stereo not drawn)	-4.11
CN1CCN(c2ccc(NC(=O)CN3CCOCC3)cc2F)CC1	-4.73
CC(C)CNC(=S)NC(=O)c1ccc([N+](=O)[O-])cc1	11.6
C=CCNC(=S)NC(=O)c1csc([N+](=O)[O-])c1	18.2
CCn1c(SCC(=O)N/N=C/c2ccccc2OCC(=O)O)nnc1-c1ccc(OC)cc1	1.34
Oc1ccc(CNc2ccccc2)c2cccnc12	-3.76
Oc1ccc(CN2CCN(Cc3ccccc3)CC2)c2cccnc12	14.4
Oc1ccc(CN2CCCc3ccccc32)c2cccnc12	-5.25
Cc1ccccc1NCc1ccc(O)c2ncccc12	2.36
Cc1cccc(NCc2ccc(O)c3ncccc23)c1	14.1
Oc1ccc(CNc2ccc(F)cc2)c2cccnc12	-1.78
Cc1cccnc1NCc1ccc(O)c2ncccc12	51.8
OCc1ccc(O)c2ncccc12	52.4

— PubChem BioAssay AID449762 (Southern Research Specialized Biocontainment Screening …, 2010)
